# Records with an inconclusive call do not appear. Calls of active or inactive are those of the source. Calls come from the whole dose curve; as a rule, active = well fitted curve in the direction sought with a large enough effect; inconclusive = small, poorly fitted or top-dose-only effect, or effect the other way, or another doubt; inactive = no such curve, though single readings can be large or run the other way.
# Target: Alpha-galactosidase A (Homo sapiens) (UniProt P06280)
# Test: Confirmation of Inhibitors of Human alpha-Galactosidase Using Spleen Homogenate; note: 0% is about no effect
# Details: alpha-galactosidase enzyme activity; series mostly up to 56.2 µM; activity change: at the top concentration
# Summary of the method: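 Human spleen homogenate (1 ug) with 1 mM 4-methylumbelliferyl-alpha-D-galactopyranoside in citrate-phosphate pH 5.0, 0.01% Tween-20, 37C 40 min; compounds 0.5 nM–58 uM final. Stopped at pH 10, fluorescence Ex 365/Em 440; AC50 from Hill fits.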
# Chain of Alpha-galactosidase A (Homo sapiens) (P06280 32-429 limits assumed): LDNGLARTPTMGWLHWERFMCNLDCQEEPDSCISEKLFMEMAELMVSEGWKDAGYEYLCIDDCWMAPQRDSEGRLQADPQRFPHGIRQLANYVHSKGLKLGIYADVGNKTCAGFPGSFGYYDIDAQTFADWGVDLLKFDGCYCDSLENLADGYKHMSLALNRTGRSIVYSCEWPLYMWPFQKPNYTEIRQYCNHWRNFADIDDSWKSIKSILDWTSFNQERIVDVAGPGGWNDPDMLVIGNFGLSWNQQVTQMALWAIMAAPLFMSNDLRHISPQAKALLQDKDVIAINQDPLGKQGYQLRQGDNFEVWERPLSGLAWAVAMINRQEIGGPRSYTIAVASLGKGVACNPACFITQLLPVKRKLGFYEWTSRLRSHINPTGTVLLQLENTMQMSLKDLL
row,SMILES,activity change
1,OCC(O)C1OC(Nc2ccc(Cl)cc2)C(O)C1O (configuration not stated),-3.1% (inactive)
2,Cn1c(=O)c2sccc2n2c(CCCC(=O)Nc3ccc(F)c(F)c3)nnc12,-2.29% (inactive)
3,Cc1cc(C)c(C(=O)Cn2cnc3cc([N+](=O)[O-])ccc3c2=O)cc1C,11.1% [at 23.6 µM] (inactive)
4,Clc1ccc(Nc2ncnc3ccc(Br)cc23)cc1,-6.43% [at 23.6 µM] (inactive)
5,Clc1cc2c(cc1/C=C/c1ccc3ccccc3n1)OCO2,9.14% (inactive)
6,COc1cc(CNc2ccc(N3CCCC3)cc2)ccc1OCc1ccccc1F,-3.03% (inactive)
7,COc1ccc(-c2nnc(NC(=O)CSc3ccc(Cl)cc3)s2)cc1,6.4% (inactive)
8,O=C(Nc1ccc(OCC(=O)N2CCN(S(=O)(=O)c3ccccc3)CC2)cc1)c1ccco1,2.43% (inactive)
9,CC1(C)CC(=O)c2cc(C(=O)NC3CCSC3=O)c(=O)n(-c3ccccc3)c2C1 (configuration not stated),3.01% [at 23.6 µM] (inactive)
10,CCOC(=O)c1cc2c(=O)n3cccc(C)c3nc2n(CCCOC)c1=NC(=O)c1cccnc1,16.7% [at 23.6 µM] (inactive)
11,Nc1ccccc1S(=O)(=O)N1CCOCC1,7.27% (inactive)
12,CC(=O)N1CCN(c2ccc(NCc3ccc4c(c3)OCO4)cc2)CC1,-12.3% (inactive)
13,O=S(=O)(c1ccc2ccccc2c1)N1CCOCC1,-0.447% (inactive)
14,COc1ccc(/C=c2\s/c(=C/C(=O)c3ccc(C)cc3)[nH]c2=O)cc1OC,-12.8% [at 23.6 µM] (inactive)
15,c1ccc(-c2nc3nc4ccccc4nc3n2CC2CCCO2)cc1 (configuration not stated),10.5% [at 23.6 µM] (inactive)
16,Cc1noc(C)c1S(=O)(=O)N(CC(=O)N1CCc2ccccc21)c1ccc(C(C)C)cc1,2.56% (inactive)
17,COC(=O)CSc1cc([N+](=O)[O-])ccc1NC(=O)OC,6.45% [at 23.6 µM] (inactive)

# From PubChem BioAssay AID2108 (National Center for Advancing Translational Sciences (NCATS), 2009)
